In the library only some 5% were active in any assay of this set; here they are far more common.
HEK293 cAMP ctrl = qHTS Assay for Agonists of the Thyroid Stimulating Hormone Receptor: Activators of Intracellular cAMP Concentrations in Parental HEK 293; parental HEK293 CNG cAMP sensor, membrane potential fluorescence; Potency, µM (series often up to 57.1 µM), inactives show top-dose activation, usual class: activators; hit rate 2.5% among 73,000; note: % of control where 0% means no effect; nearly all actives have a fitted effect of over 55% in size
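Counterscreen for endogenous-receptor signalling: CNG-channel HEK 293 cells report cAMP rise by membrane depolarization. After 60 min dye equilibration with 100 uM RO 20-1724, compounds incubated 30 min before bottom-read fluorescence at 590 nm.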
TSHR ag = qHTS Assay for Agonists of the Thyroid Stimulating Hormone Receptor. HEK293-CNG-TSHR cells (CNG channel as cAMP sensor), membrane potential dye, cAMP. Potency, µM (series often up to 57.1 µM), for inactives: top-dose activation, most hits filed as activators. hit rate 0.48% among 73,000. AID 926, 2007; active = well fitted activation curve with a large enough effect in the main read-out, with a control signal flat, not every such curve was filed as active; inconclusive = small, poorly fitted or top-dose-only effect, or a change in a side signal; inactive = no such curve, though single readings can be large or run the other way; % of control where 0% means no effect;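 note: the control signal comes from parental cells without the receptor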
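HEK 293 cells stably expressing TSHR and a cAMP-gated CNG channel; parental CNG-only cells as counterscreen. Cells preloaded 60 min with membrane potential dye plus 100 uM RO 20-1724, then compound 30 min; fluorescence read at 590 nm.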
USP2a inhib = qHTS Assay for Inhibitors of Ubiquitin-specific Protease USP2a; Potency, µM (highest dose often 38.3 µM), for inactives: at the top dose activity change, negative = inhibition, usual class: inhibitors; USP2a enzymatic assay, qHTS inhibition; hit rate 0.1% among 60,000; AID 927, 2007; note: nearly all actives have a fitted effect of over 60% in size
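USP2 core (20nM final) preincubated 30 min RT with compound, then Ub-PLA2 20nM and NBD C6-HPC 20uM final added; buffer 20mM Tris-HCl pH 8.0, 2mM CaCl2. Fluorescence Ex 460/Em 535 read at 0 and 2.5 h; normalized to NEM.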
CRE-bla Fsk = Cell signaling CRE-BLA (Fsk stim) | CHO CRE-bla reporter (cAMP response element driving beta-lactamase), forskolin EC10, beta-lactamase ratio | Potency, µM (doses to about 38.2 µM), for inactives: at the top dose activity change, negative = inhibition, hits mostly activators | hit rate 2.5% among 71,000; active = well fitted activation curve with a large enough effect in the signal ratio, with a control signal flat, not every such curve was filed as active; inconclusive = small, poorly fitted or top-dose-only effect, or effect the other way, or a change in a side signal; the % refers to the signal ratio; note: % of control where 0% means no effect
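CRE-bla CHO cells stimulated with EC10 NKH 477 (water-soluble forskolin) and compound titrations, 3 h at 37C; beta-lactamase read with CCF4 after 2 h at room temperature. Activity from 460/530 nm emission ratio, AC50 values for positive or negative modulation.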
Caspase-7 inhib = qHTS Assay for Allosteric/Competitive Inhibitors of Caspase-7. P55210. recombinant caspase-7, Ac-DEVD-AFC fluorescence rate. Potency, µM (series often up to 57.5 µM), for the others: at the highest dose activity change, negative = inhibition, hits mostly inhibitors. hit rate 0.02% among 75,000. AID 889, 2007; active = well fitted inhibition curve with a large enough effect in the main read-out, with a control signal flat, not every such curve was filed as active; inconclusive = small, poorly fitted or top-dose-only effect, or a change in a side signal; note: % of control where 0% means no effect
Caspase-1 inhib = qHTS Assay for Allosteric/Competitive Inhibitors of Caspase-1; Caspase-1 enzyme, Ac-WEHD-AFC fluorogenic rate; Potency, µM (series often up to 57.5 µM), without a hit: at the top dose activity change, negative = inhibition, most hits filed as inhibitors; hit rate 0.03% among 75,000; AID 900, 2007;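 note: plate controls were vehicle for no effect and no substrate for full effect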
Starred values were filed as active, the others as inactive; ? = inconclusive; . = no result given; [ ] = dose if it differs, or a comment. Unless noted, calls come from the whole dose curve; as a rule, active = well fitted curve in the direction sought with a large enough effect; inconclusive = small, poorly fitted or top-dose-only effect, or another doubt; inactive = no such curve, though single readings can be large; an effect the other way counts as inactive or inconclusive. Potency is the fitted concentration of half-maximal effect.

SMILES	HEK293 cAMP ctrl	TSHR ag	USP2a inhib	CRE-bla Fsk	Caspase-7 inhib	Caspase-1 inhib
c1ccc(CCCNc2nnnc3ccccc23)cc1	19%[11.4 µM]	21%[11.4 µM]	.	7%[7.6 µM]	3%[11.5 µM]	-5%[11.5 µM]
CN(C)C(=O)c1ccc(-c2nc(-n3ccnc3)c3ccccc3n2)cc1	9%	0%	-24%	?	-9%	-2%
CCc1c2c(nc3cccc(SC)c13)COC2	?	?	.	?	-28%	?
Cc1ccc(S(=O)(=O)N(CC(=O)O)c2ccc(Cl)cc2)cc1	11%	1%	.	.	0%	-2%
O=C(O)[C@H](/C=C\c1ccccc1)c1ccccc1	12%[11.4 µM]	-1%[11.4 µM]	.	0%[7.6 µM]	-1%[11.5 µM]	5%[11.5 µM]
CN1CCN(CC(=O)N2c3ccccc3Sc3cc4ccccc4cc32)CC1	23%[11.4 µM]	10%[11.4 µM]	.	4%[7.6 µM]	-2%[11.5 µM]	1%[11.5 µM]
COc1ccc(Cl)cc1NC(=O)c1ccco1	?	?	-7%	-9%	-2%	0%
COc1ccccc1-c1nc(C#N)c(N2CCN(Cc3ccccc3)CC2)o1	?	?	-1%	13µM*	-2%	-3%
Cc1c(CCC(=O)O)c(=O)oc2cc(O)ccc12	?	?	4%	?	?	.
COCCCn1c2nc3ccccc3nc2c2c(=O)n(Cc3ccccc3Cl)cnc21	25µM*	?	18%	20%	-1%	-3%
CCOC(=O)c1c(NC(=O)c2cccs2)sc2c1CCC2	0%	2%	8%	3.2µM*	?	.
Nc1c(S(=O)(=O)c2cccs2)c2nc3ccccc3nc2n1Cc1cccs1	?	?	31%	?	?	.
COc1cc(-c2nn3c(-c4ccccc4)nnc3s2)cc(OC)c1OC	-4%	11%	27%	4µM*	-1%	-1%
CC(=O)c1cccc(NS(=O)(=O)c2cccc(C(=O)O)c2)c1	-7%	5%	.	.	0%	-2%
COc1ccc(C(=O)CSc2nc3nc(C)cc(C)c3c(=O)[nH]2)cc1OC	2%	-11%	-7%	2.5µM*	0%	-1%
CCOC(=O)c1[nH]c2ccc(OC)cc2c1NC(=O)C(C)N1CCC2(CC1)OCCO2 (stereo unspecified)	0%	-7%	12%	29%	-2%	1%
Cc1cccc2cc3c(NC(=O)CC(C)C)nn(C)c3nc12	9%	2%	5%	10µM*	?	.
COc1ccc(OC)c(N/C(=N\c2nc(C)cc(C)n2)NC(=O)c2ccco2)c1	25µM*	?	5%	16%	0%	0%
O=C1C=CC(=O)c2c(O)c(Cl)c(Cl)c(O)c21	.	.	?	.	2%	3%
CCCC(=O)N(c1ccc(OCC)cc1)C1C=CS(=O)(=O)C1 (stereo unspecified)	3.2µM*	?	-2%	-7%	-2%	0%
CCOC(=O)c1ccc(N2C(=O)c3n[nH]c(C)c3C2c2ccccc2)cc1 (stereo unspecified)	32µM*	?	41%	?	2%	0%
COc1ccc(OCCSc2nnnn2C2CCCCC2)cc1	?	?	.	24%	-1%	-3%
CCN1CCN(c2oc(COc3ccc(-c4ccccc4)cc3)nc2C#N)CC1	?	?	40%	5µM*	-4%	-1%
COc1ccc(CNc2nc(-c3cccc(C#N)c3)nc3ccccc23)c(OC)c1	?	?	174%	2µM*	-8%	-7%
O=C(C1CCCCC1)N1CCC(c2nc3c(nnn3Cc3ccccc3Cl)c(=O)[nH]2)CC1	18%	11%	34%	?	?	0%
SMILES	HEK293 cAMP ctrl	TSHR ag	USP2a inhib	CRE-bla Fsk	Caspase-7 inhib	Caspase-1 inhib
CC(C)CCn1c(N)c(S(=O)(=O)c2cccs2)c2nc3ccccc3nc21	13%	13µM*	30%	?	-27%	?
Cc1nn(-c2ccc(F)cc2)c2sc(C(=O)OC3CCOC3=O)cc12 (stereo unspecified)	?	?	36%	?	-1%	-6%
CCn1c(SCC(=O)c2cc(OC)ccc2OC)nnc1C(C)C	18%	3%	1%	4%	1%	0%
Cc1cccc(CNc2nc(-c3ccc(C(=O)N(C)C)cc3)nc3ccccc23)c1	?	?	-30%	0.79µM*	-1%	-6%
Cc1cc(=O)[nH]c(SCC(=O)N2CCCCCC2)n1	7%	-4%	-7%	8%	-2%	-1%
O=NN(Cc1ccc(Cl)cc1)[C@@H](C(=O)O)c1ccccc1	-1%[11.4 µM]	5%[11.4 µM]	.	4%[7.6 µM]	0%[11.5 µM]	0%[11.5 µM]
CCc1nc(N(CC)CC)c2oc3ccccc3c2n1	16µM*	?	-17%	7.9µM*	-2%	1%
CCC(C)COC(=O)C(C#N)c1nc2ccccc2nc1N1CCCCC1 (stereo unspecified)	18%	.	-15%	?	-8%	-5%
Cc1cccc(N(C)C(=O)c2cc3cc4ccc(C)cc4nc3o2)c1	10µM*	?	6%	?	0%	-3%
O=C(NCc1ccco1)C1CCN(C(=O)c2cc3sccc3n2Cc2ccc(Cl)cc2)CC1	13µM*	?	40%	0%	-3%	-4%
COc1ccc(OC)c(NC(=O)c2cc3sccc3n2C)c1	25µM*	?	14%	11%	1%	-1%
Cc1ccc(S(=O)(=O)Nc2ccc(O)c(C(=O)O)c2)c(C)c1	-5%	2%	.	.	2%	1%
O=C(NC1CCCCCC1)C1c2ccccc2C(=O)N1Cc1ccco1 (stereo unspecified)	13µM*	?	9%	-12%	2%	0%
O=C(Cn1cnc2ccccc2c1=O)N(Cc1ccco1)c1ccc(O)cc1	-11%	19%	.	.	-1%	0%
CCN1CCN(c2ncc3c(n2)CC(c2cc(OC)c(OC)c(OC)c2)CC3=O)CC1 (stereo unspecified)	10µM*	?	12%	6%	-2%	2%
COc1ccccc1N1CCN(C(c2ccc(F)cc2)c2nnnn2C(C)C)CC1 (stereo unspecified)	?	?	.	0%	1%	-1%
O=c1[nH]c(CSc2nnc(-c3ccco3)n2-c2ccccc2)nc2sc3c(c12)CCC3	18%	.	17%	10µM*	-1%	1%
FC(F)(F)c1cc(CO[C@@H]2CCCN[C@H]2c2ccccc2)cc(C(F)(F)F)c1	22%	.	8%	2%	0%	2%
O=C1[C@@H]2C(c3ccccc3Cl)=NO[C@@H]2C(=O)N1Cc1ccccc1	2%	3.2µM*	-2%	-6%	-1%	-2%

Screening data deposited in PubChem BioAssay by National Center for Advancing Translational Sciences (NCATS).
